Bioassay records (PubChem)
Compounds with a hit are over-represented: about 19% of the library has one in this group of screens.
uPA generation: inhibitors of cell surface uPA generation | cell surface uPA generation assay, qHTS | hit rate 0.31% among 330,000 | AID 540303 | Potency, µM (series often up to 38.3 µM), without a hit: at the highest dose activity change, negative = inhibition, most hits filed as inhibitors; active = well fitted inhibition curve with a large enough effect; inconclusive = small, poorly fitted or top-dose-only effect; inactive = no such curve, though single readings can be large or run the other way; tested in mouse RAW 264.7 cells; also: potency is read from the fitted curve at half-maximal effect; nearly all actives have a fitted effect of over 55% in size
HT1080-NT tox: kills 2HG-producing HT-1080-NT fibrosarcoma cells | Potency, µM (highest dose often 46.1 µM), for inactives: at the top dose activity, negative = less viability, actives largely listed as cytotoxic | hit rate 1.6% among 360,000 | HT-1080-NT fibrosarcoma viability, CellTiter-Glo ATP luminescence, 48 h;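 also: NT is the 2HG producing partner of a matched IDH1 knockdown line; potency is read from the fitted curve at half-maximal effect; 0% = DMSO-treated cells and -100% = media-only wells without cells; nearly all actives have a fitted effect of over 55% in size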
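Luminescent CellTiter-Glo readout after 48 hours of compound exposure at 37 degrees C defined viability of HT-1080-NT cells. Activity was normalized to DMSO wells and cell-free media wells; concentration-response curves were fitted and assigned curve classes.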
IL1B secr inh: inflammasome signaling inhibition, IL-1 beta readout | THP-1 LPS/ATP IL-1B secretion, AlphaLISA, 16 h; stronger effect = lower value | activity change, % at 57.5 µM | hit rate 4.7% among 360,000 | AID 743279; in the data active = activity change below about -50%; inconclusive = mostly about -30% to -49%
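Secreted IL-1B measured by AlphaLISA bead assay after 16 h compound exposure of THP-1 cells; compounds (final up to 57.5 uM) added 1 h before LPS (250 ng/mL) and ATP (1.25 mM) stimulation; lower signal means less secretion.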
TDP1 cell CPT: DT40-hTDP1 cell growth loss with CPT; hit rate 12% among 420,000; Potency, µM (top dose mostly 46.2 µM), without a hit: at the top dose activity change, negative = growth inhibition, usual class: inhibitors; chicken DT40 Tdp1-/-;hTDP1 cells + 20 nM CPT, ATP luminescence, 48 h; also: potency is read from the fitted curve at half-maximal effect; nearly all actives have a fitted effect of over 55% in size
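Chicken DT40 Tdp1-/- cells complemented with human TDP1, 400 cells/well, exposed to compounds plus 20 nM camptothecin for at least 48 h at 37 C; viability read as ATP content by CellTiter-Glo luminescence.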
HT1080 IDH1KD tx: toxicity to HT-1080 IDH1 knockdown cells (counter line); HT-1080 IDH1 knockdown viability, ATP luminescence, 48 h; Potency, µM (doses to about 46.1 µM), without a hit: at the top dose activity, negative = toxicity, actives largely listed as cytotoxic; hit rate 2% among 360,000; AID 686971;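 also: potency is read from the fitted curve at half-maximal effect; 0% = DMSO wells and -100% = cell-free medium wells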
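% activity derives from luminescence (CellTiter-Glo), normalised to DMSO and no-cell wells. HT-1080-IDH1KD cells, 750/well, had 48 h compound exposure at 37 °C.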
TDP1 cell noCPT: qHTS for Inhibitors of human tyrosyl-DNA phosphodiesterase 1 (TDP1): qHTS in cells in absence of CPT; Potency, µM (doses to about 46.2 µM), for inactives: top-dose activity change, negative = growth inhibition, actives largely listed as inhibitors; DT40 Tdp1-/- hTDP1 cells, no CPT, ATP luminescence, 48 h; hit rate 15% among 420,000; AID 686978, 2013; also: potency is read from the fitted curve at half-maximal effect; nearly all actives have a fitted effect of over 55% in size
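Readout: luminescence from CellTiter-Glo after 30 min in the dark at RT. Cells: DT40 Tdp1-/- with stable hTDP1, 400/well. Exposure: compounds alone, ≥48 hr, 37 °C.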
* hit, by the source's call; ? = inconclusive; . = not tested or not shown; [ ] = remark or other dose. Unless noted, calls follow the shape of the dose curve; as a rule, active = well fitted curve in the direction sought with a large enough effect; inconclusive = small, poorly fitted or top-dose-only effect, or another doubt; inactive = no such curve, though single readings can be large; an effect the other way counts as inactive or inconclusive. Unless noted, % is scaled to controls: 0 for no effect and ±100 for the full control effect.

SMILES	uPA generation	HT1080-NT tox	IL1B secr inh	TDP1 cell CPT	HT1080 IDH1KD tx	TDP1 cell noCPT
COc1ccc(CCNc2ccc(C(CC(N)=O)NC(=O)Cc3ccc(Br)cc3)cc2[N+](=O)[O-])cc1 (stereo not drawn)	-8%	0%	30	?	3%	-29%
CCCCC(=O)N/N=C/c1ccc(Sc2cccc3cccnc23)o1	13%	?	-19	?	?	23µM*
CN(C)CCC=C1c2ccccc2C=Cc2ccccc21	-28%	?	?	?	?	15µM*
CN(c1ccccc1)c1ccc(/C=C(\C#N)c2nnc3n2CCCCC3)cc1[N+](=O)[O-]	-3%	-9%	-106*	18µM*	?	12µM*
CCOc1ccccc1NC(=O)CSc1nnc(CNC(=O)c2cc(OC)c(OC)c(OC)c2)o1	3%	13%	26	11%	13%	12%
COc1ccc(NC(=O)CSc2nnc(-c3cccs3)n2N)c(OC)c1	1%	10%	-8	4%	3%	1%
CCCCc1ccc(C(=O)Nc2ccc3nc(N4CCN(CC)CC4)cc(C)c3c2)cc1	.	.	.	3.7µM*	.	2.9µM*
CCCCN(CC)C(=O)CSc1nc2n[nH]c(C)c2c(=N)n1-c1cccc(OC)c1	.	.	.	23µM*	.	9.2µM*
CC(C)c1ccc(C(C(C(=O)c2ccccc2)N2CCOCC2)N2CCOCC2)cc1 (stereo not drawn)	-1%	-7%	-8	5%	4%	-1%
O=C(N[C@@H]1CC[C@@H](CCn2cc(-c3ccccc3)nn2)O[C@@H]1CO)c1cnccn1	.	11%	31	14%	4%	-1%
Cn1c(=O)n(C)c2cc(N3CCCC3)c(NC(=O)c3cccc(F)c3)cc21	-4%	15%	0	?	6%	?
CCCCNC(=O)C1(C)CCCCN1C(=O)c1ccc(OC)c(C(F)(F)F)c1 (stereo not drawn)	.	21%	31	?	10%	?
O=C(COC(=O)c1ccc(O)cc1)Nc1ccc(N2CCCCC2)cc1	3%	0%	5	?	-3%	21µM*
OC[C@@H]1CN(Cc2ccc3c(c2)OCO3)C[C@H](n2cnc3c(NC4CCC4)ncnc32)O1	.	0%	14	?	0%	?
Cc1ccc(-c2cn3c(n2)sc2cc(C(=O)NCCC4=CCCCC4)ccc23)cc1	.	.	.	-9%	.	-27%
CCn1c(CC(=O)Nc2ccccc2OC)nnc1SCC(=O)Nc1ccccc1F	-1%	5%	20	1%	8%	-14%
CC(NC(=O)/C(C#N)=C/c1ccc(OCC(=O)O)cc1)c1ccccc1 (stereo not drawn)	-4%	2%	-2	1%	-2%	-7%
CCOC(=O)C1=C(O)C(=O)N(Cc2cccnc2)C1c1ccc(OC)cc1 (stereo not drawn)	-2%	20%	17	-17%	13%	?
Fc1ccc(Cn2nnnc2C(c2cccs2)N2CCN(C3CCCCC3)CC2)cc1 (stereo not drawn)	13%	0%	0	15µM*	-1%	16µM*
CC1=C(C(=O)Nc2ccccc2C(F)(F)F)C(c2sccc2C)NC(=S)N1 (stereo not drawn)	-18%	-19%	-7	6.5µM*	-25%	16µM*
COc1ccc(NS(=O)(=O)c2cc(N/C(=N\S(=O)(=O)c3ccccc3)c3ccc(F)cc3)ccc2Cl)cc1	-7%	?	-10	?	?	?
CCCCN1CC(COCc2ccccc2)Oc2ccccc2S1(=O)=O (stereo not drawn)	-10%	-13%	-14	?	-1%	23µM*
Cc1cccc(N(CC(=O)NCCSc2ccccn2)S(=O)(=O)c2ccccc2)c1	23%	-3%	6	?	-2%	15µM*
CCOC(=O)c1cccc(NC(=O)c2cc3ccccc3o2)c1	?	0%	-7	8.2µM*	2%	?
C#CCOc1nc2c(c(=O)n(C)c(=O)n2C)n1Cc1ccccc1	-25%	-12%	0	12µM*	-9%	12µM*
CCC(C)NC(=O)Cc1c(C)c2cc3c(cc2oc1=O)OC(C)(C)CC3 (stereo not drawn)	-2%	-3%	17	?	-26%	15µM*
O=C(COC(=O)c1ccccc1C(=O)c1ccc(Cl)cc1)NC(c1ccccc1)c1ccccc1	?	0%	-20	12µM*	-1%	15µM*
Cc1ccc(/C=N/NC(=O)c2cc(-c3cccnc3)nc3ccccc23)cc1	-15%	1.5µM*	77	2.1µM*	1.3µM*	1.5µM*
